Measurements from PubChem BioAssay (NCATS).
Inconclusive results are not listed. The source made the active and inactive calls. Calls come from the whole dose curve; as a rule, active = well fitted inhibition curve with a large enough effect; inconclusive = small, poorly fitted or top-dose-only effect; inactive = flat fitted curve, though single readings scatter.

Each molecule was assayed on HACAT (assay: qHTS assay to identify novel small-molecules to repurpose for Merkel cell carcinoma treatment (AID 1296009; note: nearly all actives have a fitted effect of over 60% in size)). Settings: MCC and control cell lines, CellTiter-Glo viability, 72 h; at 44.8 µM (top of the series) unless noted.
Summary of the method: (§1)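 Cells were treated for 72 hr at 37 degree celsius with compounds in 8- or 11-point dose response. Viability was read by CellTiter-Glo luminescence, normalized to no-cell (cytotoxicity) and DMSO controls.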
`CCN1CCc2nc(N)oc2CC1` was tested, and the outcome was “inactive”. In the case of `Cc1scc2c1N(C(=O)CN1CCN(C)CC1)c1ccccc1NC2=O`, the outcome is reported as “inactive”. `CC(=O)OC(C)C[N+](C)(C)C` (stereo unspecified) was tested, and the outcome was “inactive”. With `NC(Cc1ccc(Cl)cc1)C(=O)O` (stereo unspecified) the outcome was “inactive [at 0.588 µM]”. In the case of `FC(F)(F)c1ccccc1-n1ccnc1`, the outcome is reported as “inactive”. For `CCN1CCC[C@H]1CNC(=O)c1c(O)c(Cl)cc(Cl)c1OC`, the outcome was “inactive”. In the case of `CN=C(NC#N)NCCSCc1nc[nH]c1C`, the outcome is reported as “inactive”. With `NC/C=C/C(=O)O` the outcome was “inactive”. For `NC(=O)c1ncn([C@@H]2O[C@H](CO)[C@@H](O)[C@H]2O)c1O`, the outcome was “inactive”. `NCCCNCCSP(=O)(O)O` was tested, and the outcome was “inactive [at 9.27 µM]”. `c1ccc2c(c1)CCCC2C1=NCCN1` (stereo unspecified) was tested, and the outcome was “inactive”.

These molecules were tested on HEK293T in the same assay as above. Settings: MCC and control cell lines, CellTiter-Glo viability, 72 h; at 44.8 µM (top of the series) unless noted.
Summary of the method: as §1
`CCN1CCc2nc(N)oc2CC1` was tested, and the outcome was “inactive”. `C[N+](C)(C)CCOC(N)=O` was tested, and the outcome was “inactive”. With `NC(Cc1ccc(Cl)cc1)C(=O)O` (stereo unspecified) the outcome was “inactive [at 0.588 µM]”. `CCN1CCC[C@H]1CNC(=O)c1c(O)c(Cl)cc(Cl)c1OC` was tested, and the outcome was “inactive”. In the case of `CCCN(CCC)C(=O)C(CCC(=O)O)NC(=O)c1ccccc1` (stereo unspecified), the outcome is reported as “inactive”. For `O=C(O)CN(CCN(CC(=O)O)CC(=O)O)CCN(CC(=O)O)CC(=O)O`, the outcome was “inactive [at 17.4 µM]”. With `CN=C(NC#N)NCCSCc1nc[nH]c1C` the outcome was “inactive”. `NC/C=C/C(=O)O` was tested, and the outcome was “inactive”. `CCCN(CCC)CCc1cccc2c1CC(=O)N2` was tested, and the outcome was “inactive”. In the case of `O=C(O)CP(=O)(O)O`, the outcome is reported as “inactive”.
